Only some compounds are listed: those with a hit (about 19% of all), similar ones and a draw of the others.
TDP1 cell CPT = DT40-hTDP1 cell growth loss with CPT | chicken DT40 Tdp1-/-;hTDP1 cells + 20 nM CPT, ATP luminescence, 48 h | Potency, µM (top dose mostly 46.2 µM), for inactives: at the top dose activity change, negative = growth inhibition, usual class: inhibitors | 12% of 420,000 active | AID 686979; further: potency means the concentration at half of the fitted maximal effect; on the % scale 0 is the no-effect control and ±100 the full control effect; nearly all actives have a fitted effect of over 55% in size
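Chicken DT40 Tdp1-/- cells stably complemented with human TDP1 were seeded at 400 cells/well in medium containing 20 nM camptothecin, exposed to pin-transferred compounds, and grown at 37 °C for at least 48 hr. Viability was read as ATP luminescence.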
IL-1B inflam inh = inflammasome signaling inhibition, IL-1 beta readout | activity change, % at 57.5 µM | AID 743279 | 4.7% of 360,000 active | THP-1 LPS/ATP IL-1B secretion, AlphaLISA, 16 h; hits give low values; in the data active means activity change below about -50%; inconclusive means mostly about -30% to -49%; further: on the % scale 0 is the no-effect control and ±100 the full control effect
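THP-1 cells pretreated 1 hr with compounds (up to 57.5 uM final), then stimulated with LPS (250 ng/mL final) plus ATP (1.25 mM final); secreted IL-1B measured by AlphaLISA after 16 hr, decreased signal indicating inhibition.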
BCR signal inh = blocks chronic active B-cell receptor signaling; ABC-DLBCL IkBa-CBG/CBR reporter, luminescence ratio, 4 h; Potency, µM (top dose mostly 46.1 µM), inactives show at the top dose activity change, negative = inhibition, usual class: inhibitors; 0.05% of 340,000 active; active means well fitted inhibition curve with a large enough effect in the signal ratio, with a control signal flat, not every such curve was filed as active; inconclusive means small, poorly fitted or top-dose-only effect, or effect the other way, or a change in a side signal; the % refers to the signal ratio;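 further: potency means the concentration at half of the fitted maximal effect; plate controls were basal doxycycline-induced cells for no effect and cells given 10 µM MG132 for full effect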
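Cell line TMD8 (human ABC DLBCL), stably expressing tet-inducible CBG68-IkBa fusion and CBR; IMDM/0.5% FBS; cpd up to 46 uM; dox induction, 4 h, 37C/5% CO2; dual luminescence; green/red ratio; MG132 control.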
MCF10A rerep = DNA re-replication induction in MCF 10a cells; MCF 10A DNA re-replication, Hoechst nuclear intensity, 48 h; Potency, µM (highest dose often 46.1 µM), without a hit: at the highest dose activity, positive = re-replication, hits mostly activators; 2.9% of 350,000 active; further: potency means the concentration at half of the fitted maximal effect; % of control where 0% means no effect; nearly all actives have a fitted effect of over 50% in size
DT40 TDP1 no CPT = qHTS for Inhibitors of human tyrosyl-DNA phosphodiesterase 1 (TDP1): qHTS in cells in absence of CPT; Potency, µM (top dose mostly 46.2 µM), for inactives: top-dose activity change, negative = growth inhibition, most hits filed as inhibitors; 15% of 420,000 active; DT40 Tdp1-/- hTDP1 cells, no CPT, ATP luminescence, 48 h; further: potency means the concentration at half of the fitted maximal effect; on the % scale 0 is the no-effect control and ±100 the full control effect; nearly all actives have a fitted effect of over 55% in size
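Growth of hTDP1-complemented DT40 Tdp1-knockout cells is measured by ATP luminescence after at least 48 hr compound exposure at 37 °C, with DMSO substituting for the 20 nM CPT used in the parallel screen.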
SW480 rereplic = DNA re-replication induction in SW480 cells; SW480 DNA re-replication, Hoechst DNA content imaging, 48 h; Potency, µM (highest dose often 46.1 µM), for the others: at the highest dose re-replication activation, usual class: activators; 1.8% of 340,000 active; AID 624297; further: potency means the concentration at half of the fitted maximal effect; % of control where 0% means no effect; nearly all actives have a fitted effect of over 55% in size
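Readout is total intensity of Hoechst-stained nuclei, excited at 405 nm and collected at 500-530 nm. Compound treatment lasted 48 hr at 37 C in 5% CO2 before staining.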
An asterisk follows results filed as active; i = inactive; ? = inconclusive; · = no result given; [ ] = dose if it differs, or a comment. Unless noted, the call rests on the fitted dose curve; in most records, active means well fitted curve in the direction sought with a large enough effect; inconclusive means small, poorly fitted or top-dose-only effect, or another doubt; inactive means no such curve, though single readings can be large; an effect the other way counts as inactive or inconclusive.

SMILES	TDP1 cell CPT	IL-1B inflam inh	BCR signal inh	MCF10A rerep	DT40 TDP1 no CPT	SW480 rereplic
CC(=O)Nc1ccc2c3c(cccc13)CC2	-45.7%	-0.3	·	2.9%	-20.5%	-5.1%
CCOC(=O)c1cc2c(=O)n3ccccc3nc2n(Cc2ccco2)c1=NC(=O)c1ccc(Br)cc1	18.4µM*	·	·	·	-83.5%	·
C/C(=N\NC(=O)c1ccco1)c1cc2ccccc2o1	7.8%	-7.6	?	-12.3%	?	7.1%
CCOC(=O)N1CCN(C(=O)C[C@@H]2C[C@@]3(C(=O)OC)CCCCC=C3N(Cc3cccc4ccccc34)C2=O)CC1	?	-9.8	·	·	20.6µM*	·
CSc1cccc(CNC(=O)C2CCC(=O)N(CCc3ccccc3)C2)c1 (configuration not stated)	?	-5.2	·	·	?	·
Cc1cc(C)c2cc(CN(Cc3ccco3)C(=S)NCC3CCCO3)c(=O)[nH]c2c1 (configuration not stated)	18.4µM*	0.0	?	0.0%	16.4µM*	-10.4%
CCCS(=O)(=O)NC(=O)C1(C)CCCN(C(=O)c2ccccc2F)C1 (configuration not stated)	-0.8%	-70.6*	·	·	-0.9%	·
CCc1ccc(Nc2ncnc3nc[nH]c23)cc1	-9.5%	-23.7	-11.9%	?	-26.6%	3.4%
CC(C)C[C@H]1CNC(=S)N1C[C@H]1CCCN1C[C@H](Cc1ccc(O)cc1)N1C[C@H](Cc2ccccc2)N(CC2CCCCCC2)C1=S	18.4µM*	-18.1	·	·	18.4µM*	·
Cc1cccc(Cn2c(=O)n(-c3ccccc3C)c(=O)c3c2c2cc(C)ccc2n3C)c1	23.1µM*	·	·	·	20.6µM*	·
Oc1cccc2c(CC(O)c3c[nH]c4ccccc34)ccnc12 (configuration not stated)	?	·	·	·	11.2µM*	·
COC(=O)[C@]12CCCCC=C1N(CCC1=CCCCC1)C(=O)[C@H](CC(=O)N1CCCCC1)C2	18.4µM*	-5.5	·	·	23.1µM*	·
COc1cc(/C=C/C(=O)c2c(O)cc(C)oc2=O)cc(OC)c1O	?	-55.2*	?	2.1%	?	-1.1%
CC(NC(=O)c1ccc([N+](=O)[O-])cc1[N+](=O)[O-])c1ccc(-c2ccccc2)cc1 (configuration not stated)	13µM*	-0.8	?	0.4%	13µM*	-6.6%
CCN(Cc1ccccc1)C(=O)c1cccc(OC2CCN(C(=O)C3CC3)CC2)c1	?	?	?	-3.0%	?	2.7%
CCNC(=O)c1sc2ncnc(NCCCN3CCOCC3)c2c1C	13.2%[9.04 µM]	·	·	·	-13.8%	·
CCC(=O)Nc1ccc(C)cc1-c1nc2ccccc2n(CC(=O)Nc2ccccc2Cl)c1=O	?	·	·	·	-23.3%	·
Nn1c(SC/C=C/c2ccccc2)nnc1-c1cccnc1	-1.5%	-0.3	-1.7%	2.6%	-16.9%	1.4%
O=C(Cc1n[nH]c(=O)[nH]c1=O)N/N=C/c1c(O)ccc2ccccc12	19.0%	-11.3	2.2%	16.4%	-1.4%	27.5%
Cc1ccc(Cl)cc1NC(=S)N/N=C/c1cccc2ccccc12	2.91µM*	47.3	?	8.2µM*	4.61µM*	8.2µM*
COc1ccccc1/C=C/C1(C(=O)NC2CCCC2)CC(=O)N1c1ccccc1 (configuration not stated)	6.51µM*	97.4	?	9.2µM*	7.31µM*	7.31µM*
Cc1cccc(N2CCN(C(=O)C3CCN(S(=O)(=O)c4cccs4)CC3)CC2)c1C	20.6µM*	·	·	·	14.6µM*	·
O=C(Nc1cccs1)Nc1c(F)c(F)c(F)c(F)c1F	20.6µM*	-25.5	-4.1%	-1.0%	16.4µM*	-5.9%
Cc1ccc(NC(=O)C(=O)NCC(c2cccnc2)N2CCN(Cc3ccccc3)CC2)cc1 (configuration not stated)	23.1µM*	·	·	·	18.4µM*	·
Cc1ccc(S(=O)(=O)N2CCCc3ccccc32)cc1C	11.6µM*	-0.4	-0.8%	7.8%	9.2µM*	-0.2%
SMILES	TDP1 cell CPT	IL-1B inflam inh	BCR signal inh	MCF10A rerep	DT40 TDP1 no CPT	SW480 rereplic
Cn1ccc2cc3c(cc21)CCN3C(=O)Nc1cccnc1	7.5%	-7.5	7.1%	-25.1%	?	-46.1%
NS(=O)(=O)c1ccc(CCNC(=S)NC(=O)c2ccccc2Br)cc1	-4.5%	31.9	?	3.7%	-29.5%	-2.9%
CC(=O)N/C(=C\c1ccccc1)C(=O)OCC(=O)NC1CCS(=O)(=O)C1 (configuration not stated)	-1.4%	18.9	2.4%	10.0%	?	2.1%
O=C(Nc1ccc([N+](=O)[O-])cc1)C1CC1(c1ccccc1)c1ccccc1 (configuration not stated)	?	0.0	9.1%	31.0%	?	?
CNC(=S)N/N=C/c1ccc(OCC(=O)Nc2c(C)cc(C)cc2C)c(OC)c1	20.6µM*	42.1	?	?	?	4.4%
OC(CCN1CC2CCC(CC2)C1)(Cc1ccccc1)c1ccco1 (configuration not stated)	?	-14.0	·	20.8%	?	-2.6%
CN(C(=O)CCc1ccccc1F)C1CCCN(Cc2ccccc2F)C1 (configuration not stated)	18.4µM*	-9.1	0.2%	?	16.4µM*	?
CCOC(=O)[C@H]1[C@H]2COc3ccc(C)cc3[C@@H]2N2C(=O)c3cc(Cl)ccc3NC(=O)[C@@]12C	?	-27.0	?	2.5%	?	-8.2%
CCOc1ccccc1/C=N/Nc1ccccc1[N+](=O)[O-]	0.7%	-23.7	6.3%	-4.6%	-24.2%	-2.2%
Nc1nc(Nc2ccccc2)sc1C(=O)c1ccccc1	-13.5%	·	?	?	?	?
NNC(=O)Nc1cccc(C(F)(F)F)c1	-6.6%	16.5	0.6%	-5.7%	19.0%	-3.8%
CC(=O)N1CCN(c2ccccc2NC(=O)COc2cc(C)ccc2C(C)C)CC1	?	?	0.3%	8.8%	?	6.7%
c1ccc(Cn2c(NCc3ccco3)nc3ccccc32)cc1	?	-25.2	18.8%	21.2%	18.4µM*	-0.2%

Screening results as filed in PubChem.
